Experimental data reported in ChEMBL document CHEMBL1961873, “Compounds: GSK PKIS; Assays: Nanosyn kinase panel” (2012).

Experiments:
[1] = target: Ribosomal protein S6 kinase alpha-6 (Homo sapiens) (UniProt Q9UK32); conditions: at 1 µM;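 further: each value is a mean inhibition of RSK4 from a GSK PKIS panel screen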
[2] = target: T1, Serine/threonine-protein kinase Sgk1 (Homo sapiens) (UniProt O00141); conditions: at 0.1 µM
T1 sequence (whole entry): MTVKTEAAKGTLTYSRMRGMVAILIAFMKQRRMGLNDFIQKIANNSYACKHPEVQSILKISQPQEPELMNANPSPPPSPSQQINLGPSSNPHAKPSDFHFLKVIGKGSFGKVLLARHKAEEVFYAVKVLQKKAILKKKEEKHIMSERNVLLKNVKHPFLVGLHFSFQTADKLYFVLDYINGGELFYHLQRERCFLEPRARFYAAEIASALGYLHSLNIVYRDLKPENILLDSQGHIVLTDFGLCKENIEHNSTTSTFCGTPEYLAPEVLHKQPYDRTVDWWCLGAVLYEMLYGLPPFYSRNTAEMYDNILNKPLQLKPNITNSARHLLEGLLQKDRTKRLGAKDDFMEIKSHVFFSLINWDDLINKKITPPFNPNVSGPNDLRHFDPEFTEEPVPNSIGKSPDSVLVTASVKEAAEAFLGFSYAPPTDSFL

[3] = target: T1, Serine/threonine-protein kinase Sgk1 (Homo sapiens); conditions: at 1 µM
[4] = target: T2, Serine/threonine-protein kinase Sgk2 (Homo sapiens) (UniProt Q9HBY8); conditions: at 0.1 µM
T2 sequence (whole entry): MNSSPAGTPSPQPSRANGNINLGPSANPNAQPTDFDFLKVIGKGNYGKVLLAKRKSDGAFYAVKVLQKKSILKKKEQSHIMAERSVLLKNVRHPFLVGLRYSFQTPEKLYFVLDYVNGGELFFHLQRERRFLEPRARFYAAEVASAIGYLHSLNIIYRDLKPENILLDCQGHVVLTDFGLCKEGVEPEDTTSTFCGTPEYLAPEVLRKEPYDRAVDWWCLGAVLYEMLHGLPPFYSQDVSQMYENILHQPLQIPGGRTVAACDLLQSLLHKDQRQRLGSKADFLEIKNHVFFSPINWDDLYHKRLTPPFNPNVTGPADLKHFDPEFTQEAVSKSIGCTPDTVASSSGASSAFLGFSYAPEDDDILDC

[5] = target: T2, Serine/threonine-protein kinase Sgk2 (Homo sapiens); conditions: at 1 µM
[6] = target: T3, Serine/threonine-protein kinase Sgk3 (Homo sapiens) (UniProt Q96BR1); conditions: at 0.1 µM
T3 sequence (whole entry): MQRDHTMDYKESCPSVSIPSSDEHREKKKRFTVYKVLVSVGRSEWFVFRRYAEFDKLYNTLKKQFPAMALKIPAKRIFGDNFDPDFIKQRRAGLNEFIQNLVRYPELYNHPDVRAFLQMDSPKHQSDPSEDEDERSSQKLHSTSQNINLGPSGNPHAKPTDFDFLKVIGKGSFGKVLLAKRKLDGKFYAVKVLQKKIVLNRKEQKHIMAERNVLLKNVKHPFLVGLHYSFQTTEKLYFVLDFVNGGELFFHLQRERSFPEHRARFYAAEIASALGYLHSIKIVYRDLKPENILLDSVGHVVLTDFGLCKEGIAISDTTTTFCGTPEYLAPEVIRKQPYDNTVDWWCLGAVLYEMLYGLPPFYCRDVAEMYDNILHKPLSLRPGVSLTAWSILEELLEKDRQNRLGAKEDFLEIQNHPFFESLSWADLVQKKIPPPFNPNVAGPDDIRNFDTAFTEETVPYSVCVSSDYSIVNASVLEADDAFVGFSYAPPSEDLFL

[7] = target: T3, Serine/threonine-protein kinase Sgk3 (Homo sapiens); conditions: at 1 µM
[8] = target: 5'-AMP-activated protein kinase catalytic subunit alpha-1 (Homo sapiens) (UniProt Q13131); conditions: at 0.1 µM
Sequence of 5'-AMP-activated protein kinase catalytic subunit alpha-1 (Homo sapiens) (Q13131 whole entry, looked up): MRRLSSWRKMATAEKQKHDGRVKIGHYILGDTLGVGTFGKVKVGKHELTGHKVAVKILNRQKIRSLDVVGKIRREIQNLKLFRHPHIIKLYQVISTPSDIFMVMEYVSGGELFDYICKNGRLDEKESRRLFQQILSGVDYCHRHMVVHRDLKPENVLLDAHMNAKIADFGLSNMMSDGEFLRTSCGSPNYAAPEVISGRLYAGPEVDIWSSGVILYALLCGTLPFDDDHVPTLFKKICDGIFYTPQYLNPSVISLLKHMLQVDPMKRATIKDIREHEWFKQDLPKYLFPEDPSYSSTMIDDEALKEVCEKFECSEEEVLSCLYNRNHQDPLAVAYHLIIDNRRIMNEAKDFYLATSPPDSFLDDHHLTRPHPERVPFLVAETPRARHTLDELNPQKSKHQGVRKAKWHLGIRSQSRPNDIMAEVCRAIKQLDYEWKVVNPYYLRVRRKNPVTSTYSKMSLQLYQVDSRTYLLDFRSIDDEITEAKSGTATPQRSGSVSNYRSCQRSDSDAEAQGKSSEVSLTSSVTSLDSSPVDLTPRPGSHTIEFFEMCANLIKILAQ

[9] = target: 5'-AMP-activated protein kinase catalytic subunit alpha-1 (Homo sapiens) (UniProt Q13131); conditions: at 1 µM
[10] = target: 5'-AMP-activated protein kinase catalytic subunit alpha-2 (Homo sapiens) (UniProt P54646); conditions: at 0.1 µM
Sequence of 5'-AMP-activated protein kinase catalytic subunit alpha-2 (Homo sapiens) (P54646 whole entry, looked up): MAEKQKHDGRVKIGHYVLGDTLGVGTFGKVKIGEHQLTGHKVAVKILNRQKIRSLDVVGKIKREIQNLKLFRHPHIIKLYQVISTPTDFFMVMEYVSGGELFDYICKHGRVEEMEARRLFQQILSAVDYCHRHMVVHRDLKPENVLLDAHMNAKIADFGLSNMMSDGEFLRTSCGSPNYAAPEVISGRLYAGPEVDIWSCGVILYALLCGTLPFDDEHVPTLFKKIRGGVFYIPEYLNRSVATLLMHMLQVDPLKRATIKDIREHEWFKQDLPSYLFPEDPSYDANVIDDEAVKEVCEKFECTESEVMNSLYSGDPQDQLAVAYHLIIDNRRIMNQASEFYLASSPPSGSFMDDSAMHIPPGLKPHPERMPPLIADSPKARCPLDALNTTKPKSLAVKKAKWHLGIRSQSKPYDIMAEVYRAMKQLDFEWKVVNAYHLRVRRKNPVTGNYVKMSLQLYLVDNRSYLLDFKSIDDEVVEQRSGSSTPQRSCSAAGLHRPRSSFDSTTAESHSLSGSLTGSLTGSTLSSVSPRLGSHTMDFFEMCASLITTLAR

[11] = target: 5'-AMP-activated protein kinase catalytic subunit alpha-2 (Homo sapiens) (UniProt P54646); conditions: at 1 µM
[12] = target: T4, NUAK family SNF1-like kinase 1 (Homo sapiens) (UniProt O60285); conditions: at 0.1 µM
T4 sequence (whole entry): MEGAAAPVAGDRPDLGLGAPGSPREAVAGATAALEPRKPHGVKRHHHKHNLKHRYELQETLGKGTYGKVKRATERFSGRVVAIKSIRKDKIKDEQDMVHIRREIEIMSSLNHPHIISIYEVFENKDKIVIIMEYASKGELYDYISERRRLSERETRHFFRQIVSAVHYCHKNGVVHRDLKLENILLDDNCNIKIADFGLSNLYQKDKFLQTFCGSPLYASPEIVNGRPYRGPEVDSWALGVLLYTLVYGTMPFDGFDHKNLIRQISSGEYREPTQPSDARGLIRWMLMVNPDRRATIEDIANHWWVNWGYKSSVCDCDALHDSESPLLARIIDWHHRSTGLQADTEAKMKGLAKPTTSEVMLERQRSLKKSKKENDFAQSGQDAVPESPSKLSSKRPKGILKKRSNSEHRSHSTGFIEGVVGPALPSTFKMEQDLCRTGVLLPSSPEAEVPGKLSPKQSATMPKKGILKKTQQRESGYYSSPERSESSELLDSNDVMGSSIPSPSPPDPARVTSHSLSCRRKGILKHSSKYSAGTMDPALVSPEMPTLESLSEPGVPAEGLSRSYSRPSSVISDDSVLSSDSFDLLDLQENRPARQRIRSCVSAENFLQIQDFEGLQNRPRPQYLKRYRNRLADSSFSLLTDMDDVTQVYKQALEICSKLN

[13] = target: T4, NUAK family SNF1-like kinase 1 (Homo sapiens); conditions: at 1 µM
[14] = target: T5, Serine/threonine-protein kinase BRSK1 (Homo sapiens) (UniProt Q8TDC3); conditions: at 0.1 µM
T5 sequence (whole entry): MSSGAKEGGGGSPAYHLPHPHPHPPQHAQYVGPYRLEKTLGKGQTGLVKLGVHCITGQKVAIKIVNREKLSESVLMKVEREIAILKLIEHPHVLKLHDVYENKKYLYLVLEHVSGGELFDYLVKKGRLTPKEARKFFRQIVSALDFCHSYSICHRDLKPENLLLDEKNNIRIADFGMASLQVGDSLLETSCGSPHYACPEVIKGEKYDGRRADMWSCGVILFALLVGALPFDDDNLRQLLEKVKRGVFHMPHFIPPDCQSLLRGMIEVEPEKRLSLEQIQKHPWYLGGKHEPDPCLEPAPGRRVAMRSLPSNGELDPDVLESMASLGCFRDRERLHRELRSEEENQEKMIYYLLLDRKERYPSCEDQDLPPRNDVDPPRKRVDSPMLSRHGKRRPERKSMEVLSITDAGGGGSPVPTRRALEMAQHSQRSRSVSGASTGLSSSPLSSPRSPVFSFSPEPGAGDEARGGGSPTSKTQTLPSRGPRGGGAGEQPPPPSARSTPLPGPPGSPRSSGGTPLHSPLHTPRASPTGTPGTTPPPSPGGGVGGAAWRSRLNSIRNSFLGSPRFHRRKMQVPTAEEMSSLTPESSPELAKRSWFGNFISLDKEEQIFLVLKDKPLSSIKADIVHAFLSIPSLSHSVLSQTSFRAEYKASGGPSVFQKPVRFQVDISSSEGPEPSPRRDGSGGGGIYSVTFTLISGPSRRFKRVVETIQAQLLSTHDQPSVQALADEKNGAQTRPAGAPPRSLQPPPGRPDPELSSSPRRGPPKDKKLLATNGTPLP

[15] = target: T5, Serine/threonine-protein kinase BRSK1 (Homo sapiens); conditions: at 1 µM
[16] = target: T6, Serine/threonine-protein kinase BRSK2 (Homo sapiens) (UniProt Q8IWQ3); conditions: at 0.1 µM
T6 sequence (whole entry): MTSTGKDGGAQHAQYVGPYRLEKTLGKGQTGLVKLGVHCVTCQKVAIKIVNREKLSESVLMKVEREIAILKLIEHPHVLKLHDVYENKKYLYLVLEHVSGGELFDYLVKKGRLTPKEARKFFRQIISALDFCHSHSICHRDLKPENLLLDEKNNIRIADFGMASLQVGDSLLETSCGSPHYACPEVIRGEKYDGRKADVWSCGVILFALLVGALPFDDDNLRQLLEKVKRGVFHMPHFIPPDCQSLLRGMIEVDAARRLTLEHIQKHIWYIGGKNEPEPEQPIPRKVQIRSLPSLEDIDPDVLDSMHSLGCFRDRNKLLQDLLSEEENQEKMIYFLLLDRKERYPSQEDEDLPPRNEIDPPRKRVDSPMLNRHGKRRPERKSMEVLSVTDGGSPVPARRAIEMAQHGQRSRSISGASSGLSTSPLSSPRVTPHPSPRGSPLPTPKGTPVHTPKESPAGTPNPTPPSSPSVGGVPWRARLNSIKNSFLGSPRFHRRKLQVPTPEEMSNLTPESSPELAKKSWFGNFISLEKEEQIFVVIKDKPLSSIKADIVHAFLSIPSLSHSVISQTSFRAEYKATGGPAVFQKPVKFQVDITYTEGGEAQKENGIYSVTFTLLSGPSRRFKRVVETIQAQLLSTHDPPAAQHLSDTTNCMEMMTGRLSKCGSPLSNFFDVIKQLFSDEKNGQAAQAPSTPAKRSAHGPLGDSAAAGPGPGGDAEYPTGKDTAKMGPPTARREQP

[17] = target: T6, Serine/threonine-protein kinase BRSK2 (Homo sapiens); conditions: at 1 µM
[18] = target: Calcium/calmodulin-dependent protein kinase type 1D (Homo sapiens) (UniProt Q8IU85); conditions: at 0.1 µM
Sequence of Calcium/calmodulin-dependent protein kinase type 1D (Homo sapiens) (Q8IU85 whole entry, looked up): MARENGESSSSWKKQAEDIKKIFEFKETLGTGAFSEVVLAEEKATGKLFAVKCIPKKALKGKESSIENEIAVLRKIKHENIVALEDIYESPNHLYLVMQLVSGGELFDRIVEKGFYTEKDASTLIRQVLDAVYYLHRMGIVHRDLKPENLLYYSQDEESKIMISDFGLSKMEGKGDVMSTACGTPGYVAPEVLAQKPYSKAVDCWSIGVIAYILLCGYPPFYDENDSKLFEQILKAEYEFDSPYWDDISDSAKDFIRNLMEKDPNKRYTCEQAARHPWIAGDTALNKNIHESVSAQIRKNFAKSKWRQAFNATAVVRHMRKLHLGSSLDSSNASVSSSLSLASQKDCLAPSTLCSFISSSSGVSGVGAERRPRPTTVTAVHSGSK

[19] = target: Calcium/calmodulin-dependent protein kinase type 1D (Homo sapiens) (UniProt Q8IU85); conditions: at 1 µM
[20] = target: Calcium/calmodulin-dependent protein kinase type II subunit alpha (Homo sapiens) (UniProt Q9UQM7); conditions: at 0.1 µM;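 further: reported values are averages (mean inhibition of CAMK2A)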
Sequence of Calcium/calmodulin-dependent protein kinase type II subunit alpha (Homo sapiens) (Q9UQM7 whole entry): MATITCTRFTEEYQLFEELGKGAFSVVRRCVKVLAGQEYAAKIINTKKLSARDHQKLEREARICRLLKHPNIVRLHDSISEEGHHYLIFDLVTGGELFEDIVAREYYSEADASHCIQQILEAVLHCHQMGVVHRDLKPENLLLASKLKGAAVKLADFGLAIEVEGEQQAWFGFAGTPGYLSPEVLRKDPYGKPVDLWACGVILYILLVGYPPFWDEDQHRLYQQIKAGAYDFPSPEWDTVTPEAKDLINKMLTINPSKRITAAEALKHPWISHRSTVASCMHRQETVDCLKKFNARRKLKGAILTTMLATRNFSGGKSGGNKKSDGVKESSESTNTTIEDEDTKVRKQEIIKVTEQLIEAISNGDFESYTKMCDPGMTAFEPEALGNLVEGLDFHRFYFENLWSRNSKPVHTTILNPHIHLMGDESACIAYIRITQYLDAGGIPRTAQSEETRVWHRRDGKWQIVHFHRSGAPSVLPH

Sequence of Ribosomal protein S6 kinase alpha-6 (Homo sapiens) (Q9UK32 whole entry): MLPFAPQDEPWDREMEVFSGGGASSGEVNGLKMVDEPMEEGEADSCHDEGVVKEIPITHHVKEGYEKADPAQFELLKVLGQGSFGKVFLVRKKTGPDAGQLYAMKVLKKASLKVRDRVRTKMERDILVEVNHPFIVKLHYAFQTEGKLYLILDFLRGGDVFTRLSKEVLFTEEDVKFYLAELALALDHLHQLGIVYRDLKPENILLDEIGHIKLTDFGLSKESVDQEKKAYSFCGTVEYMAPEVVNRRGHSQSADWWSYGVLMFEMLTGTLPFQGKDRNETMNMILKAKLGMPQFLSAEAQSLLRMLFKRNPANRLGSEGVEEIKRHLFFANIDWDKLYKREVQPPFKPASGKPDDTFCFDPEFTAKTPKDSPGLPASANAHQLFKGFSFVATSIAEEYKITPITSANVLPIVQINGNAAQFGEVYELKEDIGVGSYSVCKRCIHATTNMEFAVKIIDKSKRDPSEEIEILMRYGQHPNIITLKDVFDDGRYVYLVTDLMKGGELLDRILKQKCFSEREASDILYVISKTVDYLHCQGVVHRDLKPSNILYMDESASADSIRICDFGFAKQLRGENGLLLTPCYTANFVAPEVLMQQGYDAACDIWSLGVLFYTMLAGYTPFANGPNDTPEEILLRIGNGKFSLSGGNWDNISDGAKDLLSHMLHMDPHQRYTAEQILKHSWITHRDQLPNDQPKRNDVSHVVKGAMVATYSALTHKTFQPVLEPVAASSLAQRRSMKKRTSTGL

SMILES	inhibition [1]	inhibition [2]	inhibition [3]	inhibition [4]	inhibition [5]	inhibition [6]	inhibition [7]	inhibition [8]	inhibition [9]	inhibition [10]	inhibition [11]	inhibition [12]	inhibition [13]	inhibition [14]	inhibition [15]	inhibition [16]	inhibition [17]	inhibition [18]	inhibition [19]	inhibition [20]
FC(F)(F)c1ccc(-c2nn3ncccc3c2-c2ccnc(Nc3ccc4c(c3)OCCO4)n2)cc1	0.72%	9.07%	10.2%	5.69%	10.8%	7.48%	12.9%	1.3%	4.07%	5.75%	4.55%	4.03%	5.73%	5.08%	8.29%	6.76%	11.7%	2.95%	-0.58%	-2.94%
c1ccc(Nc2ncc(-c3ccccc3)o2)cc1	3.23%	2.66%	4%	2.47%	0.08%	4.53%	2.32%	2.6%	4.99%	7.1%	0.19%	-0.12%	11%	0.5%	2.07%	0.2%	3.56%	1.22%	2.94%	2.13%
NS(=O)(=O)c1ccc(N/N=C2\C(=O)Nc3ccc(Cl)cc32)cc1	3.15%	3.68%	7.28%	2.41%	5.65%	4.29%	3.61%	6.79%	16.1%	1.86%	12.9%	11%	48.9%	0.76%	8.96%	3.16%	14.9%	0.02%	0.47%	2.65%
